Compounds without any hit were thinned out: in the full panel of roughly 79,000, 15% have a hit. Unmarked numbers belong to inactive results. The source made the active and inactive calls. Cut-off read from the data, not from the text of the source: active = growth inhibition above about 70%; inactive = the rest.
What was measured:
[1] = NCI Yeast Anticancer Drug Screen. Data for the rad50 strain (AID 155);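 note: 0% = growth of vehicle-only cultures of the same strain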; conditions: S. cerevisiae rad50 strain growth inhibition; at 50.0 µM; stronger effect = higher value
Method in brief: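 Cells are treated with compound, grown, and their growth is then scored against vehicle-only cultures of the same repair-deficient yeast strain.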

[2] = NCI Yeast Anticancer Drug Screen. Data for the mec2-1 strain (AID 157); conditions: S. cerevisiae mec2-1 strain, at 50.0 µM, stronger effect = higher value
Method in brief: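 Test agents were screened against the mec2-1 yeast strain, with defined DNA repair or cell cycle alteration. Growth was scored as inhibition against vehicle-only controls.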

[3] = NCI Yeast Anticancer Drug Screen. Data for the sgs1 mgt1 strain (AID 161);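 note: 0% = growth of cultures given vehicle only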; conditions: S. cerevisiae sgs1 mgt1 strain, at 50.0 µM, stronger effect = higher value
Method in brief: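 Genetically altered yeast, compound exposure, growth inhibition relative to vehicle.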

[4] = NCI Yeast Anticancer Drug Screen. Data for the cln2 rad14 strain (AID 165);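 note: 0% = growth equal to vehicle treated cultures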; conditions: S. cerevisiae cln2 rad14 strain, at 50.0 µM, stronger effect = higher value
Method in brief: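 Growth of compound-exposed yeast (cln2 rad14 genotype) measured and expressed as inhibition relative to vehicle.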

[5] = NCI Yeast Anticancer Drug Screen. Data for the bub3 strain (AID 167); conditions: S. cerevisiae bub3 mutant strain, at 50.0 µM, stronger effect = higher value
Method in brief: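 Part of a panel of yeast mutants defective in DNA damage repair or cell cycle regulation. Each strain is grown with compound, and inhibition is calculated relative to solvent-treated cultures.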

[6] = NCI Yeast Anticancer Drug Screen. Data for the mlh1 rad18 strain (AID 175); conditions: S. cerevisiae mlh1 rad18 strain growth inhibition; at 50.0 µM; stronger effect = higher value
Method in brief: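 In this whole-cell yeast screen, a strain with altered DNA damage repair is challenged with compound, and its growth is measured against matched vehicle-treated controls.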

## CCCCCCCCCCCCCCCC(=O)OCC1OC(n2ccc(N)nc2=O)C(O)C1O (stereo unspecified)
[1]
  growth inhibition: -1.2%
[2]
  growth inhibition: -10.3%
[3]
  growth inhibition: 3.2%
[4]
  growth inhibition: 8.2%
[5]
  growth inhibition: 4.1%
[6]
  growth inhibition: -2.8%

## CCN(CCOC(=O)Nc1cccc(C(C)=O)c1)c1ccccc1
[1]
  growth inhibition: 91.2% (active)
[2]
  growth inhibition: 96.5% (active)
[3]
  growth inhibition: 97.5% (active)
[4]
  growth inhibition: 76.2% (active)
[5]
  growth inhibition: 92.1% (active)
[6]
  growth inhibition: 88.2% (active)

## CC(=O)c1cccc(NC(=O)Nc2ccc(Nc3ccccc3)cc2)c1
[1]
  growth inhibition: 3.8%
[2]
  growth inhibition: 6.5%
[3]
  growth inhibition: 5.6%
[4]
  growth inhibition: 2.6%
[5]
  growth inhibition: 21.8%
[6]
  growth inhibition: -0.8%

## CCCCCCCCCCCCCCC1CC(=O)OC1=O (stereo unspecified)
[1]
  growth inhibition: -22.6%
[2]
  growth inhibition: -30.1%
[3]
  growth inhibition: -9.55%
[4]
  growth inhibition: 0.5%
[5]
  growth inhibition: -10.8%
[6]
  growth inhibition: -31.8%

## CCOC(=O)c1ccccc1OCc1ccccc1
[1]
  growth inhibition: 13.3%
[2]
  growth inhibition: 15.2%
[3]
  growth inhibition: 5.75%
[4]
  growth inhibition: -5.9%
[5]
  growth inhibition: 51.8%
[6]
  growth inhibition: 14.9%

## Nc1[nH]c(=S)nc2nc3c(c(-c4ccccc4)c12)CCCC3
[1]
  growth inhibition: -45.9%
[2]
  growth inhibition: -13.5%
[3]
  growth inhibition: 6.95%
[4]
  growth inhibition: -3.05%
[5]
  growth inhibition: -13.6%
[6]
  growth inhibition: -14.4%

## O=C1C=CSc2ccccc2N1
[1]
  growth inhibition: -2.4%
[2]
  growth inhibition: 2.5%
[3]
  growth inhibition: -2.15%
[4]
  growth inhibition: 4.4%
[5]
  growth inhibition: 2.45%
[6]
  growth inhibition: 4.5%

## c1ccc(-c2ccccc2-c2ccccc2)cc1
[1]
  growth inhibition: 18.1%
[2]
  growth inhibition: -4.8%
[3]
  growth inhibition: 10.6%
[4]
  growth inhibition: -2.75%
[5]
  growth inhibition: -8.15%
[6]
  growth inhibition: 20.8%

## CCOC(=O)/C(=C\c1cc(C)c(OC(C)=O)c(OC)c1)NC(=O)c1ccccc1
[1]
  growth inhibition: -17.1%
[2]
  growth inhibition: -15.2%
[3]
  growth inhibition: -11.1%
[4]
  growth inhibition: 0.1%
[5]
  growth inhibition: -3.45%
[6]
  growth inhibition: -4.25%

## CC(COc1ccccc1)N(CCCl)Cc1ccccc1 (stereo unspecified)
[1]
  growth inhibition: 2.7%
[2]
  growth inhibition: 10.8%
[3]
  growth inhibition: -1.4%
[4]
  growth inhibition: -43.3%
[5]
  growth inhibition: 38%
[6]
  growth inhibition: 1.8%

## COc1cc(C(=O)NO)c(Br)c(OC)c1OC
[1]
  growth inhibition: -3.5%
[2]
  growth inhibition: 9.5%
[3]
  growth inhibition: -4.35%
[4]
  growth inhibition: -5.6%
[5]
  growth inhibition: -7.2%
[6]
  growth inhibition: -3.7%

## c1ccc2c(c1)ncn2C1CCCCO1 (stereo unspecified)
[1]
  growth inhibition: 4.7%
[2]
  growth inhibition: -9.8%
[3]
  growth inhibition: -16.8%
[4]
  growth inhibition: 0.9%
[5]
  growth inhibition: -7.45%
[6]
  growth inhibition: -38.3%

## Cc1cc(S(=O)(=O)O)cc(C(C)(C)C)c1O
[1]
  growth inhibition: -15.6%
[2]
  growth inhibition: -11.4%
[3]
  growth inhibition: 6.3%
[4]
  growth inhibition: 6.25%
[5]
  growth inhibition: -2.45%
[6]
  growth inhibition: -20.6%

## C1C[S][Ge]2([S]CCS1)[S]CCSCC[S]2
[1]
  growth inhibition: -10.4%
[2]
  growth inhibition: -30.5%
[3]
  growth inhibition: -16.6%
[4]
  growth inhibition: -15.5%
[5]
  growth inhibition: -30.6%
[6]
  growth inhibition: -14.8%

## CN(CCO)CCN1c2ccccc2Sc2ccccc21
[1]
  growth inhibition: -12.7%
[2]
  growth inhibition: -26.3%
[3]
  growth inhibition: -10.2%
[4]
  growth inhibition: -13.9%
[5]
  growth inhibition: -5.8%
[6]
  growth inhibition: -0.65%

## COc1cc2c(c3c1c(=O)c1ccc(F)cc1n3C)C=CC(C)(C)O2
[1]
  growth inhibition: -4.35%
[2]
  growth inhibition: -28.6%
[3]
  growth inhibition: -16.9%
[4]
  growth inhibition: -23.9%
[5]
  growth inhibition: -7.7%
[6]
  growth inhibition: -5.6%

## CCOc1ccc(N=Nc2ccc3oc(=O)c(C(=O)Nc4ccc(OC)cc4)cc3c2)cc1
[1]
  growth inhibition: 11.4%
[2]
  growth inhibition: 5.9%
[3]
  growth inhibition: -17.7%
[4]
  growth inhibition: -22.1%
[5]
  growth inhibition: 0.8%
[6]
  growth inhibition: 11.6%

## CC(=O)OC(CC1(C)C(C)CCC23COC(=O)C2=CCCC31)c1ccoc1 (stereo unspecified)
[1]
  growth inhibition: 87.3% (active)
[2]
  growth inhibition: 82.2% (active)
[3]
  growth inhibition: 85.7% (active)
[4]
  growth inhibition: 63.5%
[5]
  growth inhibition: 81.2% (active)
[6]
  growth inhibition: 82% (active)

## Cc1cc(=O)[nH]c2nc(N)ccc12
[1]
  growth inhibition: -9.5%
[2]
  growth inhibition: -8.25%
[3]
  growth inhibition: 11.7%
[4]
  growth inhibition: -24.9%
[5]
  growth inhibition: 7.8%
[6]
  growth inhibition: -18.9%

## CC(C)=NNC(=O)c1ccccc1O
[1]
  growth inhibition: 33.9%
[2]
  growth inhibition: -7.7%
[3]
  growth inhibition: 3.5%
[4]
  growth inhibition: 2.3%
[5]
  growth inhibition: 1.65%
[6]
  growth inhibition: -10.2%

## O=C(CC[n+]1ccccc1)Nc1ccc(F)cc1F
[1]
  growth inhibition: 11.4%
[2]
  growth inhibition: -1.55%
[3]
  growth inhibition: 26.1%
[4]
  growth inhibition: 20.9%
[5]
  growth inhibition: 33.6%
[6]
  growth inhibition: 17.3%
